# This is one part of a sample in which the strongest signals are shown more often than they occur.
# B1: HFR-1 (Triticum aestivum) (protein)
# chain: MSPQSFTLETTTTTPAAKGSDPSYFQSAPACHEMIQHKELLLHLYAYQNVQKTPDANQAVIVESKRPECFGILAANDWTVYDGPAHNANLVAHAQGLHLGASMAKENWFICFNMVFVNQRFTGSSFKVMGDFQGTAHNGEWAIVGGTGEFAYAQGVIAFKKTQQSERNARMELHVRAMCLSFLRPLLSLGDGSAVAKIGPWGKMSGELLDIPSTPQRLERITIRHGVVIDSLAFSFIDKAGEPYNVGPWGGRRGDNKDTIELAPSEIVTEVSGTVGIFAEDNVEYNAIASLTITTNHRPYGPFGETQSTPFSVPVQDNNNIVGFFACAGKYVEALGVYVRSPVST
# B2: CD83 (Homo sapiens) (protein)
# chain: MSRGLQLLLLSCAYSLAPATPEVKVACSEDVDLPCTAPWDPQVPYTVSWVKLLEGGEERMETPQEDHLRGQHYHQKGQNGSFDAPNERPYSLKIRNTTSCNSGTYRCTLQDPDGQRNLSGKVILRVTGCPAQRKEETFKKYRAETSEQKLISEEDLSRGSDDDDKAEPRGP
# Key:
# Test in all cases: glycan array binding signal (z-score within array); higher = stronger binding
# Details in all cases: glycan notation: IUPAC condensed, linker removed
# [1] = target: Fuc(a1-2)Gal(b1-3)[Fuc(a1-4)]GlcNAc
# How it was run: (§1)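 Glycan array binding is given as a within-array Z-score, which can be read as non-binding when negative. The arrays, 3228 of them, came from the Consortium for Functional Glycomics database and were retained only where the protein sequence was available. Z-scores were averaged across arrays of the same protein sequence at different concentrations or buffers and across linkers.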
# [2] = target: Fuc(a1-2)[Gal(a1-3)]Gal(b1-4)[Fuc(a1-3)]GlcNAc
# How it was run: as §1
# [3] = target: Fuc(a1-3)[Gal(b1-4)]GlcNAc(b1-3)Gal(b1-3)[Fuc(a1-4)]GlcNAc
# How it was run: as §1
# [4] = target: Fuc(a1-3)[Gal(b1-4)]GlcNAc(b1-4)Gal(b1-4)[Fuc(a1-3)]GlcNAc
# How it was run: as §1
# [5] = target: Fuc(a1-4)GlcNAc
# How it was run: as §1
# [6] = target: Gal(a1-3)[Gal(a1-4)]Gal(b1-4)GlcNAc
# How it was run: as §1
# [7] = target: Gal(a1-4)GlcNAc
# How it was run: as §1
# [8] = target: Gal(b1-2)Gal
# How it was run: as §1
# [9] = target: Gal(b1-4)GlcNAc(b1-6)[Gal(b1-3)]GalNAc
# How it was run: as §1
# [10] = target: Man(a1-2)Man(a1-6)[Man(a1-3)]Man(a1-6)[Man(a1-2)Man(a1-2)Man(a1-3)]Man
# How it was run: as §1
# [11] = target: Man(a1-3)[Man(a1-6)]Man
# How it was run: as §1
# [12] = target: Man(a1-3)[Man(a1-6)]Man(a1-6)[Man(a1-2)Man(a1-3)]Man(b1-4)GlcNAc(b1-4)GlcNAc
# How it was run: as §1
# [13] = target: Man(a1-3)[Man(a1-6)]Man(a1-6)[Man(a1-3)]Man
# How it was run: as §1
# [14] = target: Man(a1-3)[Man(a1-6)]Man(a1-6)[Man(a1-3)]Man(b1-4)GlcNAc(b1-4)GlcNAc
# How it was run: as §1
# [15] = target: Man(a1-3)[Man(a1-6)]Man(b1-4)GlcNAc(b1-4)GlcNAc
# How it was run: as §1
# [16] = target: Neu5Ac(a2-3)Gal(b1-3)GalNAc6S
# How it was run: as §1
# [17] = target: Neu5Ac(a2-3)Gal6S(b1-4)GlcNAc
# How it was run: as §1
# [18] = target: Neu5Ac(a2-3)[GalNAc(b1-4)]Gal(b1-4)Glc
# How it was run: as §1
# [19] = target: Neu5Ac(a2-3)[GalNAc(b1-4)]Gal(b1-4)GlcNAc
# How it was run: as §1
# [20] = target: Neu5Ac(a2-6)Gal(b1-4)GlcNAc
# How it was run: as §1
# [21] = target: Neu5Ac(a2-6)Gal(b1-4)GlcNAc(b1-2)Man(a1-6)[Gal(b1-4)GlcNAc(b1-2)Man(a1-3)]Man(b1-4)GlcNAc(b1-4)GlcNAc
# How it was run: as §1
# [22] = target: Neu5Ac(a2-8)Neu5Ac(a2-8)Neu5Ac(a2-8)Neu5Ac(a2-3)[GalNAc(b1-4)]Gal(b1-4)Glc
# How it was run: as §1
# [23] = target: Neu5Gc(a2-3)Gal(b1-4)GlcNAc
# How it was run: as §1
# [24] = target: Fuc(a1-2)GlcNAc
# How it was run: as §1
# [25] = target: Fuc(a1-2)[GalNAc(a1-3)]Gal(b1-3)GlcNAc
# How it was run: as §1
# [26] = target: Gal(b1-3)GalNAc(b1-4)Gal(b1-4)Glc
# How it was run: as §1
# [27] = target: Gal(b1-3)GlcNAc(b1-3)Gal(b1-4)Glc
# How it was run: as §1
# [28] = target: Gal(b1-3)[Fuc(a1-4)]GlcNAc(b1-3)Gal(b1-4)[Fuc(a1-3)]GlcNAc
# How it was run: as §1
# [29] = target: Gal(b1-4)GlcNAc(b1-3)Gal(b1-4)GlcNAc(b1-3)Gal(b1-4)GlcNAc
# How it was run: as §1
# [30] = target: Gal3S6S(b1-4)GlcNAc6S
# How it was run: as §1
# [31] = target: GalNAc(a1-3)GalNAc
# How it was run: as §1
# [32] = target: GlcNAc(b1-3)Gal(b1-4)GlcNAc
# How it was run: as §1
# [33] = target: GlcNAc(b1-3)Man
# How it was run: as §1
# [34] = target: GlcNAc(b1-3)[GlcNAc(b1-6)]GalNAc
# How it was run: as §1
# [35] = target: Man(a1-2)Man(a1-3)[Man(a1-2)Man(a1-6)]Man(a1-6)[Man(a1-2)Man(a1-2)Man(a1-3)]Man(b1-4)GlcNAc(b1-4)GlcNAc
# How it was run: as §1
# [36] = target: Neu5Ac(a2-3)Gal(b1-3)GalNAc(b1-3)Gal(a1-4)Gal(b1-4)Glc
# How it was run: as §1
# [37] = target: Neu5Ac(a2-3)Gal(b1-3)GlcNAc6S
# How it was run: as §1
# [38] = target: Neu5Ac(a2-3)Gal(b1-3)[Neu5Ac(a2-3)Gal(b1-4)]GlcNAc
# How it was run: as §1
# [39] = target: Neu5Ac(a2-3)Gal(b1-4)[Fuc(a1-3)]GlcNAc(b1-3)Gal(b1-4)GlcNAc
# How it was run: as §1
# [40] = target: Neu5Ac(a2-3)Gal(b1-4)[Fuc(a1-3)]GlcNAc(b1-3)Gal(b1-4)[Fuc(a1-3)]GlcNAc(b1-3)Gal(b1-4)[Fuc(a1-3)]GlcNAc
# How it was run: as §1
# [41] = target: Neu5Ac(a2-3)Gal(b1-4)[Fuc(a1-3)]GlcNAc(b1-6)[Gal(b1-3)]GalNAc
# How it was run: as §1
# [42] = target: Neu5Ac(a2-3)Gal6S(b1-4)[Fuc(a1-3)]GlcNAc
# How it was run: as §1
# [43] = target: Neu5Ac(a2-3)GalNAc(b1-4)GlcNAc
# How it was run: as §1
# [44] = target: Neu5Ac(a2-6)Gal(b1-4)GlcNAc(b1-3)Gal(b1-4)[Fuc(a1-3)]GlcNAc(b1-3)Gal(b1-4)[Fuc(a1-3)]GlcNAc
# How it was run: as §1
# [45] = target: Neu5Ac(a2-8)Neu5Ac(a2-8)Neu5Ac(a2-3)Gal(b1-4)Glc
# How it was run: as §1
# [46] = target: Neu5Ac(a2-8)Neu5Ac(a2-8)Neu5Ac(a2-3)[GalNAc(b1-4)]Gal(b1-4)Glc
# How it was run: as §1
binder,measurement,setting,value
B1,glycan array binding signal (z-score),[1],-0.201
same,glycan array binding signal (z-score),[2],-0.225
same,glycan array binding signal (z-score),[3],-0.224
same,glycan array binding signal (z-score),[4],-0.165
same,glycan array binding signal (z-score),[5],-0.057
same,glycan array binding signal (z-score),[6],-0.199
same,glycan array binding signal (z-score),[7],-0.22
same,glycan array binding signal (z-score),[8],0.042
same,glycan array binding signal (z-score),[9],-0.206
same,glycan array binding signal (z-score),[10],-0.214
same,glycan array binding signal (z-score),[11],4.93
same,glycan array binding signal (z-score),[12],6.43
same,glycan array binding signal (z-score),[13],7.26
same,glycan array binding signal (z-score),[14],7.87
same,glycan array binding signal (z-score),[15],5.48
same,glycan array binding signal (z-score),[16],-0.218
same,glycan array binding signal (z-score),[17],-0.213
same,glycan array binding signal (z-score),[18],-0.024
same,glycan array binding signal (z-score),[19],-0.165
same,glycan array binding signal (z-score),[20],-0.223
same,glycan array binding signal (z-score),[21],-0.222
same,glycan array binding signal (z-score),[22],0.01
same,glycan array binding signal (z-score),[23],-0.221
B2,glycan array binding signal (z-score),[1],-0.388
same,glycan array binding signal (z-score),[24],-0.045
same,glycan array binding signal (z-score),[25],-0.222
same,glycan array binding signal (z-score),[26],-0.09
same,glycan array binding signal (z-score),[27],-0.32
same,glycan array binding signal (z-score),[28],-0.243
same,glycan array binding signal (z-score),[29],-0.142
same,glycan array binding signal (z-score),[30],-0.129
same,glycan array binding signal (z-score),[31],-0.329
same,glycan array binding signal (z-score),[32],-0.162
same,glycan array binding signal (z-score),[33],-0.188
same,glycan array binding signal (z-score),[34],-0.453
same,glycan array binding signal (z-score),[35],2.96
same,glycan array binding signal (z-score),[10],-0.272
same,glycan array binding signal (z-score),[12],11.7
same,glycan array binding signal (z-score),[14],0.723
same,glycan array binding signal (z-score),[36],0.647
same,glycan array binding signal (z-score),[37],8.93
same,glycan array binding signal (z-score),[38],-0.458
same,glycan array binding signal (z-score),[39],0.381
same,glycan array binding signal (z-score),[40],-0.243
same,glycan array binding signal (z-score),[41],-0.12
same,glycan array binding signal (z-score),[42],-0.131
same,glycan array binding signal (z-score),[43],-0.291
same,glycan array binding signal (z-score),[44],0.014
same,glycan array binding signal (z-score),[45],3.7
same,glycan array binding signal (z-score),[46],2.88
